Rows were chosen to be rich in hits. Some 1.3% of all compounds tested hit in one or more screens of this group.
pAkt inh = blocks phosphorylation of Akt; Neuro2A IGF-stimulated pAkt S473 HTRF, 20 min; stronger effect = lower value; activity change, % for hits at 50 µM; 360,000 compounds, 0.32% hits; in the data active = activity change below about -80%; inconclusive = mostly about -51% to -80%
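Neuro2A cells (4,500/well, DMEM with 0.5% FBS) were treated with compound at a single 50 µM final concentration, stimulated with 6 nM IGF for 20 min at 37 °C, and lysed. Phospho-Akt Ser473 was read by HTRF as 665/615 ratio ×10^4.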
RXFP1 antag = blocks the human relaxin receptor RXFP1. HEK293-RXFP1, relaxin-stimulated cAMP HTRF, 30 min; stronger effect = lower value. activity change, negative = inhibition, % at 57.5 µM. 350,000 compounds, 0.59% hits. Q9HBX9. AID 1259400;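 active = activity change of -60% or lower, but not beyond a set lower limit; inconclusive = change between -60% and -40%, or beyond the set limit; inactive = change above -40%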
Target sequence (Q9HBX9 whole entry, looked up): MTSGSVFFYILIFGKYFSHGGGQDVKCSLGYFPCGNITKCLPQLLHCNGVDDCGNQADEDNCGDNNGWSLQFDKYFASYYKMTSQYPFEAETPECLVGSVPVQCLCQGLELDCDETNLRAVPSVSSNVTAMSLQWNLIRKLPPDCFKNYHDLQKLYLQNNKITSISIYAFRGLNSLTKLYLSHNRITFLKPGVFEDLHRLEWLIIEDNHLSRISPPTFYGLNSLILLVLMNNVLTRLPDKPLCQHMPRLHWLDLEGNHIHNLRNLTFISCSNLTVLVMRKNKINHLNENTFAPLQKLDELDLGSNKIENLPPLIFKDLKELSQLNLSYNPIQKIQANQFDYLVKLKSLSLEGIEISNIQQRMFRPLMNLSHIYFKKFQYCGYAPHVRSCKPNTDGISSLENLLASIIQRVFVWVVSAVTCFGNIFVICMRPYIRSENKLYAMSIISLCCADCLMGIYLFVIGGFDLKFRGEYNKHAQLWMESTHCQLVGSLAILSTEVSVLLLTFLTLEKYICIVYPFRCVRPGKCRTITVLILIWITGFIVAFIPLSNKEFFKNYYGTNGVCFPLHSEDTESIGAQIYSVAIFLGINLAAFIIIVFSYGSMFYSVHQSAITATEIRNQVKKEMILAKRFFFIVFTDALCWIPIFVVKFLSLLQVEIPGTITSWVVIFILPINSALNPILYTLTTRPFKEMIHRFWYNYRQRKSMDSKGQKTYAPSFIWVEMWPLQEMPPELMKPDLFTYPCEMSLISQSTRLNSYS
TSHR antagonist = antagonists of human thyroid stimulating hormone receptor. P16473. TSHR-expressing cells, TSH-stimulated cAMP HTRF, 2 h; stronger effect = lower value. activity change, negative = inhibition, % at 11.5 µM. 330,000 compounds, 0.2% hits. AID 504810;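 active = activity change below a set negative limit, meaning inhibition stronger than a set level, cut at about -70% in these data; inconclusive = activity change between two set negative limits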
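TSHR-expressing cells, 200/well, pre-treated with compound, then stimulated with EC80 TSH (4nM final) for 2 hours at 37 deg C. cAMP measured by competitive HTRF: anti-cAMP cryptate antibody in lysis buffer plus cAMP-d2, read after 30 minutes at room temperature.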
RXFP1 ag = RXFP1 (human) receptor agonism. HEK293T-RXFP1 cAMP TR-FRET, 30 min; response scale: percent of porcine relaxin response, buffer zero. Q9HBX9. AID 2676. Potency, µM (titrated, usually from 57.5 µM), hits mostly activators. 370,000 compounds, 0.3% hits; active = well fitted activation curve with a large enough effect; inconclusive = small, poorly fitted or top-dose-only effect; note: nearly all actives have a fitted effect of over 60% in size
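Agonist response is measured as cAMP accumulation in an RXFP1-transfected HEK293T line under PDE4 inhibition. Values are scaled between buffer-only and 29 nM porcine relaxin, and EC50s come from standard Hill equation fits.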
gsp antagonist = antagonizes gsp, the McCune-Albright syndrome mutation | gsp-mutant cells, cAMP HTRF, 30 min | Potency, µM (series often up to 76.9 µM), hits mostly inhibitors | 340,000 compounds, 0.4% hits; calls by dose curve; cell line not stated here;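 note: intracellular cAMP measured with PDE inhibitor Ro 20-1724 present during compound exposure; nearly all actives have a fitted effect of over 65% in size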
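Cells, 2000/well, grown 16–24 h in DMEM 10% FBS with 0.5 mg/ml G418, then compounds plus […] (300 uM addition stock), 30 min at 37C. cAMP read by HTRF (cAMP-d2 and anti-cAMP antibody-K in lysis buffer) after 30 min RT.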
gsp agonist = agonists of gsp mutant (McCune-Albright syndrome); gsp mutant cells, cAMP HTRF, 30 min; Potency, µM (titrated, usually from 76.9 µM), most hits filed as activators; 340,000 compounds, 0.13% hits; AID 624287; active = well fitted activation curve with a large enough effect; inconclusive = small, poorly fitted or top-dose-only effect, or another doubt; inactive = no such curve, though single readings can be large or run the other way; cell line not stated here;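 note: phosphodiesterase inhibitor Ro 20-1724 added with compounds to block cAMP breakdown; nearly all actives have a fitted effect of over 60% in size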
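Cells in DMEM/10% FBS with G418 were pretreated with compounds in DMSO plus […] (300 uM stock) for 30 min at 37C. cAMP was measured by HTRF (cAMP-d2 plus anti-cAMP antibody-K) after 30 min at room temperature.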
Large screens that a line does not name were inactive.

O=c1[nH]c(=O)n([C@H]2O[C@H](CO)[C@@H](O)[C@@H]2O)cc1/C=C\Br	none (no result: pAkt inh, TSHR antagonist, RXFP1 ag, gsp antagonist, gsp agonist)
COc1cccc(NC(=O)CSc2nc(=O)[nH]c3c2CCCC3)c1	none (no result: pAkt inh, TSHR antagonist, gsp antagonist, gsp agonist)
CCCNCc1cc(Cl)c(OCC)c(Cl)c1	none
O=C1c2cccc3c([N+](=O)[O-])ccc(c23)C(=O)N1Cc1cccnc1	RXFP1 antag -77
CCOc1ccccc1/C=N/n1nnnc1N	none
COc1ccc(CCNC(=O)c2cc(-c3ccccn3)nc3ccccc23)cc1	none
Cc1nc2c(cnn2-c2ccccc2Cl)c(=O)n1-c1ccc(C(C)C)cc1	gsp antagonist 35.5µM
CCOCCc1nnc(NC(=O)C(=O)c2cc(C)n(-c3cccc(Cl)c3)c2C)s1	none (no result: pAkt inh, TSHR antagonist, gsp antagonist, gsp agonist)
CCc1ccc(CN2CCCC(C(=O)Nc3ccccc3-c3ccc(OC)cc3)C2)o1 (stereo unspecified)	RXFP1 antag -77.1
Cc1ccc(-n2c(=O)[nH]c3sc4c(c3c2=O)CCNC4)cc1C	none (no result: pAkt inh, TSHR antagonist, gsp antagonist, gsp agonist)
CN(C)S(=O)(=O)c1cccc(NC(=O)C2CCN(S(=O)(=O)c3cccs3)CC2)c1	none (no result: RXFP1 ag)
COC(=O)[C@]1(C)N[C@H](CN(C)C(=O)Nc2ccc(Cl)cc2)[C@@H]2C(=O)N(C)C(=O)[C@@H]21	none (no result: RXFP1 antag, RXFP1 ag, gsp agonist)
Cc1ccc(C)c(N2CCN(S(=O)(=O)c3ccc4c(c3)CC(C)N4C(=O)C3CC3)CC2)c1 (stereo unspecified)	TSHR antagonist -77
CC(=O)NC(O)C(=O)c1ccccc1 (stereo unspecified)	pAkt inh -109%
C=C1CSc2nc(=O)c3c4c(sc3n21)CCC4	pAkt inh -115%, gsp agonist inconclusive
CC1CCN(Cc2nnc(-c3cccc(Br)c3)o2)CC1	none
COc1ccc(CN2C(=O)c3cccnc3C2=O)cc1S(=O)(=O)NC1CCCCC1C (stereo unspecified)	RXFP1 ag 25µM, gsp agonist inconclusive (no result: pAkt inh)
O=[N+]([O-])/C=C/c1cn(Cc2ccccc2)c2ccccc12	RXFP1 antag inconclusive
COc1ccc(N(CC(=O)NCCc2ccc(C)cc2)S(=O)(=O)c2c(C)nn(C)c2C)cc1	none (no result: pAkt inh, RXFP1 antag, TSHR antagonist, gsp antagonist, gsp agonist)
N#Cc1c(N)nc(SCC(=O)C23CC4CC(CC(C4)C2)C3)c(C#N)c1-c1ccc(Cl)cc1	pAkt inh -82%, RXFP1 ag inconclusive, gsp agonist inconclusive
Cc1ccccc1NC(=O)c1cc2ccccn2n1	TSHR antagonist -84
O=C(Nc1ccccc1)c1ccc(Cl)c(S(=O)(=O)Nc2ccccc2)c1	none (no result: pAkt inh, RXFP1 antag, TSHR antagonist, gsp antagonist, gsp agonist)
COc1ccc(S(=O)(=O)N2CCOCC2)cc1NC(=O)CSc1ccccc1	none
Cc1cccc(C(=O)NC(=S)NNC(=O)c2ccc(Cl)cc2)c1	RXFP1 antag -96.5
Cc1ccc(NC(=O)/C=C/c2ccc(S(=O)(=O)N3CCOCC3)cc2)cc1S(=O)(=O)N(C)C	gsp antagonist 35.5µM (no result: TSHR antagonist, RXFP1 ag)
COc1cc(C(=O)N2CCC(N3CCCCCC3)CC2)cc(OC)c1OC	pAkt inh -122% (no result: TSHR antagonist, RXFP1 ag)
CC(C)C(OC(=O)Cn1nnc2ccccc21)C(=O)NC1CCCC1 (stereo unspecified)	none
O=C1NC(=S)SC1=C1CCCCCC1	TSHR antagonist -81, gsp agonist inconclusive
Cn1c(=O)c2ncn(CC(=O)NCCOc3ccccc3)c2n(C)c1=O	gsp agonist inconclusive
CC(=O)NC(Cc1ccccc1)Cc1ccccc1	none
COc1ccc(N(CC(=O)NCCOc2ccccc2)S(=O)(=O)c2ccc(C)cc2)cc1	RXFP1 antag -62
O=S(=O)(Nc1ccc(Cl)cc1)c1cccc2nsnc12	none
COc1ccc(-c2c3c([nH]c(=S)c2C#N)CCC3)cc1	RXFP1 ag 32µM, gsp agonist 4.5µM
COc1ccc(NC(=O)c2cccc(N3C(=O)C4C5C=CC(C5)C4C3=O)c2)c(OC)c1 (stereo unspecified)	none
COc1cc(Br)cc(C2C3=C(CCCC3=O)N(c3ccc(F)cc3)C3=C2C(=O)CCC3)c1O	gsp antagonist 32µM, gsp agonist inconclusive
Cc1ccc(CNC(=O)COC(=O)C2CCN(S(=O)(=O)c3cccs3)CC2)cc1	gsp antagonist 35µM, gsp agonist inconclusive
Cc1ccc(NC(=O)CCN2C(=O)c3ccccc3Sc3ncccc32)c(Cl)c1	none (no result: pAkt inh, TSHR antagonist, gsp antagonist, gsp agonist)
CCN1/C(=C2/SC(=S)NC2=O)Sc2ccccc21	gsp agonist inconclusive
CON(C)S(=O)(=O)c1ccc2c(c1)N(Cc1ccc(C)cc1)C(=O)C1CCCN21 (stereo unspecified)	none
CCCSc1nc(N)c(C#N)c(-c2ccc(C)cc2)c1C#N	pAkt inh -91%
CSC(=Nc1ccccc1)N=C(SCc1ccccc1)N(C)C	RXFP1 antag -100 (no result: TSHR antagonist, RXFP1 ag)
CC(C)CCN1C(=O)N(c2ccccc2)C(=O)C1CC(=O)Nc1ccc(Cl)cc1 (stereo unspecified)	none (no result: pAkt inh, TSHR antagonist, gsp antagonist, gsp agonist)
Cc1cc(=O)n(CC(=O)NC(C)c2ccccc2)c2c1c(C)nn2-c1cccc(F)c1 (stereo unspecified)	none (no result: pAkt inh, TSHR antagonist, gsp antagonist, gsp agonist)
COc1cc2nc(Cl)nc(N)c2cc1OC	none (no result: pAkt inh, TSHR antagonist, RXFP1 ag, gsp antagonist, gsp agonist)
CC(=O)c1c(C)oc2ccc(NS(=O)(=O)c3ccc(F)cc3C)cc12	gsp antagonist 25µM
Nc1c(C(=O)Nc2ccc(Cl)cc2)sc2nc(N3CCOCC3)c3c(c12)CCCC3	gsp agonist 10µM (no result: pAkt inh)
Cc1ccc(CNC(=O)C2CCC(=O)N(CC3CCCCC3)C2)o1 (stereo unspecified)	none
CCCCCOc1ccc(C2SC(=O)NC2=O)cc1OCC (stereo unspecified)	none (no result: pAkt inh, TSHR antagonist, RXFP1 ag, gsp antagonist, gsp agonist)
O=C(c1ccncc1)c1ccc(N2CCN(C3CC(=O)N(Cc4cccs4)C3=O)CC2)cc1 (stereo unspecified)	gsp antagonist 35.5µM
COc1cc(/C(C)=C/c2ccccc2)c2c(c1)oc1ccccc12	none (no result: pAkt inh, RXFP1 antag, gsp antagonist, gsp agonist)
CC(Oc1ccc(Br)cc1)C(=O)N(Cc1ccccc1)c1c(N)n(Cc2ccccc2)c(=O)[nH]c1=O (stereo unspecified)	none (no result: TSHR antagonist, RXFP1 ag, gsp antagonist)
CCCN(CCC)C(=O)Cn1c(=O)n(-c2ccc(CC)cc2)c(=O)c2ccc(C(=O)NCCc3ccccc3)cc21	RXFP1 ag 25.1µM (no result: pAkt inh, RXFP1 antag, TSHR antagonist, gsp antagonist, gsp agonist)
CCOC(=O)N1CCN(C(=O)c2ccc3c(=O)n(-c4ccc(OC)cc4)c(=S)[nH]c3c2)CC1	none
CCN(C(=O)CN1C(=O)COc2ccc(S(=O)(=O)N3CCOCC3)cc21)c1ccc(OC)cc1	TSHR antagonist -140
